Records with an inconclusive call do not appear. Calls of active or inactive are those of the source. Unless noted, calls follow the shape of the dose curve; as a rule, active = well fitted curve in the direction sought with a large enough effect; inconclusive = small, poorly fitted or top-dose-only effect, or another doubt; inactive = no such curve, though single readings can be large; an effect the other way counts as inactive or inconclusive.
Experiments:
[1] = Inducers of the Endoplasmic Reticulum Stress Response (ERSR) in human glioma: Validation (AID 504836); also: 0% is about no effect
In short: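 Stably transfected U87-MG human glioma cells carrying a GRP78-based luminescent sensor were seeded at 1000 cells/well, pin-dosed with compounds and incubated 16 h. Luciferase reagent was then added, and end-point luminescence was read after 10 min at room temperature.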

[2] = qHTS for Inhibitors of the Functional Ribonucleoprotein Complex (vRNP) of Lassa (LASV) Arenavirus: LASV Primary Screen - GLuc reporter signal (AID 1347082; calls by dose curve; tested in HEK293 reporter line; also: series mostly up to about 57 µM; % is scaled to controls: 0 for no effect and ±100 for the full control effect; nearly all actives have a fitted effect of over 60% in size)
[3] = qHTS for Inhibitors of the Functional Ribonucleoprotein Complex (vRNP) of Lassa (LASV) Arenavirus: Viability assay - alamar blue signal for LASV Primary Screen (AID 1347083; calls by dose curve; tested in HEK293 reporter line; also: series mostly up to about 57 µM; % is scaled to controls: 0 for no effect and ±100 for the full control effect; nearly all actives have a fitted effect of over 80% in size)
[4] = qHTS for Inhibitors of the Functional Ribonucleoprotein Complex (vRNP) of Lymphocytic Choriomeningitis Arenaviruses (LCMV): Viability assay - alamar blue signal for LCMV Primary Screen (AID 1347085; calls by dose curve; tested in HEK293 reporter line; also: series mostly up to about 57 µM; % is scaled to controls: 0 for no effect and ±100 for the full control effect; nearly all actives have a fitted effect of over 80% in size)
[5] = biological target: Nucleoprotein (Lymphocytic choriomeningitis virus (strain Armstrong)) (UniProt P09992); assay: qHTS for Inhibitors of the Functional Ribonucleoprotein Complex (vRNP) of Lymphocytic Choriomeningitis Arenaviruses (LCMV): LCMV Primary Screen - GLuc reporter signal (AID 1347086; calls by dose curve; also: series mostly up to about 57 µM; % is scaled to controls: 0 for no effect and ±100 for the full control effect; nearly all actives have a fitted effect of over 70% in size)
[6] = biological target: Ubiquitin carboxyl-terminal hydrolase 1 (Homo sapiens) (UniProt O94782); assay: Inhibitors of USP1/UAF1: Pilot qHTS (AID 504865);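 also: rhodamine fluorescence freed from ubiquitin-rhodamine substrate followed over time; top concentration of the series differs between compounds; % is scaled to controls: 0 for no effect and ±100 for the full control effect; nearly all actives have a fitted effect of over 35% in size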
In short: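 In 50mM HEPES pH 7.8 containing 0.5mM EDTA, 1mM TCEP, 0.1 mg/ml BSA and 0.01% Tween-20, 1nM USP1/UAF1 is exposed to compound for 15 min, then Ub-Rho (150nM final) is added and fluorescence is read over time.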

[7] = biological target: Bile acid receptor (Homo sapiens) (UniProt Q96RI1); assay: qHTS assay for small molecule agonists of farnesoid X receptor signaling (AID 588527; calls by dose curve;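 also: series mostly up to about 77 µM; 0% = vehicle basal and 100% = reference agonist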); settings: HEK293T FXR-UAS-bla, beta-lactamase ratio, 16 h; activation: active compounds read high
In short: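 Quantitative HTS used FXR-UAS-bla HEK293T cells with 16 h compound incubation at 37 C. EC50 values came from concentration-response curves normalized to chenodeoxycholic acid.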

[8] = biological target: Alpha-galactosidase (Coffea arabica) (UniProt Q42656); assay: Counterscreen for Glucocerebrosidase Inhibitors: qHTS Assay for Coffee Bean alpha-Galactosidase at pH 4.5 (AID 957);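 also: series mostly up to about 77 µM; plate controls were enzyme alone for no effect and no enzyme for full effect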
In short: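 AC50 values derive from Hill-equation modeling of concentration-response data, normalized to no-enzyme and full-activity controls. The pH 4.5 citrate assay used 2 nM coffee bean enzyme and 80 uM fluorogenic substrate for 20 min.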

[9] = biological target: Alpha-galactosidase (Coffea arabica) (UniProt Q42656); assay: Counterscreen for Glucocerebrosidase Inhibitors: qHTS Assay for Coffee Bean alpha-Galactosidase at pH 5.9 (AID 998);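 also: plate controls were uninhibited enzyme for no effect and no-enzyme basal signal for full effect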
In short: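 Green coffee bean enzyme (2 nM final) was incubated with compounds (0.7 nM–77 uM) and 4-methylumbelliferyl alpha-D-galactopyranoside (80 uM) in citrate buffer pH 5.9, 20 min at room temperature. High-pH stop; fluorescence 365/440 nm; AC50 from Hill fits.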

[10] = biological target: Arylsulfatase A (Homo sapiens) (UniProt P15289); assay: qHTS screen for enhancers of Arylsulfatase A (ASA1): LOPAC Validation Assay (AID 720538); also: 0% is about no effect
In short: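 MLD patient fibroblasts (SV40, ASA-I179S), 1536-well; adhere 6 hrs; cpd 48h, 37 degree C, 5% CO2; pNCS 0.5mM final in lysis buffer, 14h RT; stop 1N NaOH final; fluor. Ex525/Em598.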

Sequence of Nucleoprotein (Lymphocytic choriomeningitis virus (strain Armstrong)) (P09992 whole entry, looked up): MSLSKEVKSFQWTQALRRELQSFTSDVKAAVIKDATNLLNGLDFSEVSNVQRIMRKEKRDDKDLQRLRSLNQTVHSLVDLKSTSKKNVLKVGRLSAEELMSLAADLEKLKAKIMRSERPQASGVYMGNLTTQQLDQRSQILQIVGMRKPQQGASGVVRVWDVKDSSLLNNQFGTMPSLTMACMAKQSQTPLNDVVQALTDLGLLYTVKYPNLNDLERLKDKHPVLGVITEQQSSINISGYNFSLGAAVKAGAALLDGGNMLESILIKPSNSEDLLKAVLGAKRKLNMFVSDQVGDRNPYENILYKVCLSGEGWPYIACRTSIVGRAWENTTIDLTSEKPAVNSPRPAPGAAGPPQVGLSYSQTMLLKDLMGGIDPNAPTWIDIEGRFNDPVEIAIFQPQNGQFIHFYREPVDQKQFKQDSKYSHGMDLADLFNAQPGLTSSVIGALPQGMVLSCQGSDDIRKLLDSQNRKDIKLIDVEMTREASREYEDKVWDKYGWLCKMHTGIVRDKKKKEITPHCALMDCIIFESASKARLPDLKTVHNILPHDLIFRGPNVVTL
Sequence of Ubiquitin carboxyl-terminal hydrolase 1 (Homo sapiens) (O94782 whole entry, looked up): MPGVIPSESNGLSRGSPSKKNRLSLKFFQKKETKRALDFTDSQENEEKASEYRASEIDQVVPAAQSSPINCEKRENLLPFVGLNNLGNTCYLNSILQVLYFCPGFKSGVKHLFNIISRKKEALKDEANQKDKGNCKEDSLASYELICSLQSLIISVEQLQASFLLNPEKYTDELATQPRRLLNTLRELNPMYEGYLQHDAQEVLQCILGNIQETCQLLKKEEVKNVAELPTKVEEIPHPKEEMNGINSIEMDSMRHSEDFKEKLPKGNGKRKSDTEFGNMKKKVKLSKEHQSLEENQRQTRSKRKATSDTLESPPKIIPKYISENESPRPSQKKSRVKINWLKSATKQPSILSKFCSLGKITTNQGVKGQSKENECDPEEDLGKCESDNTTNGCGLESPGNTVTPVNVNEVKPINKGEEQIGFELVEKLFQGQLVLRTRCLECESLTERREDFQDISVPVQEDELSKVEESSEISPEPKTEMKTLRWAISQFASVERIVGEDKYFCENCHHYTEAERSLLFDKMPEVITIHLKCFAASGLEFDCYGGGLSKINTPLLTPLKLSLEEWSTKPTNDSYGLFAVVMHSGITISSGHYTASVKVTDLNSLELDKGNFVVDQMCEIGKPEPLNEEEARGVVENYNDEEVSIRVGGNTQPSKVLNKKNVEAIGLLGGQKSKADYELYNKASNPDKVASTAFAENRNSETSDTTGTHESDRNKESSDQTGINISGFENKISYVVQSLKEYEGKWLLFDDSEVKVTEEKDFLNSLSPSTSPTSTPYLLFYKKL
Sequence of Alpha-galactosidase (Coffea arabica) (Q42656 whole entry, looked up): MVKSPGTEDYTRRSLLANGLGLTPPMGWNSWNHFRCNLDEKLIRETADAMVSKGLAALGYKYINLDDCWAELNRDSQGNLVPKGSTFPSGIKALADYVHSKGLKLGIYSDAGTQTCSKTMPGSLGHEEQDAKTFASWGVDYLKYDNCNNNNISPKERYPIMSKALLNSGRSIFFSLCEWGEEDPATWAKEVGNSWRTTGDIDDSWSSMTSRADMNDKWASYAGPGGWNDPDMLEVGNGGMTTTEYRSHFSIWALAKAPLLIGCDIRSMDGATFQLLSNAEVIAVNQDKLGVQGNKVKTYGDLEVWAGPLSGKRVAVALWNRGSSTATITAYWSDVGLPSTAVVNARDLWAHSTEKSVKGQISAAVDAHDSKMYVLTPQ
Sequence of Bile acid receptor (Homo sapiens) (Q96RI1 whole entry, looked up): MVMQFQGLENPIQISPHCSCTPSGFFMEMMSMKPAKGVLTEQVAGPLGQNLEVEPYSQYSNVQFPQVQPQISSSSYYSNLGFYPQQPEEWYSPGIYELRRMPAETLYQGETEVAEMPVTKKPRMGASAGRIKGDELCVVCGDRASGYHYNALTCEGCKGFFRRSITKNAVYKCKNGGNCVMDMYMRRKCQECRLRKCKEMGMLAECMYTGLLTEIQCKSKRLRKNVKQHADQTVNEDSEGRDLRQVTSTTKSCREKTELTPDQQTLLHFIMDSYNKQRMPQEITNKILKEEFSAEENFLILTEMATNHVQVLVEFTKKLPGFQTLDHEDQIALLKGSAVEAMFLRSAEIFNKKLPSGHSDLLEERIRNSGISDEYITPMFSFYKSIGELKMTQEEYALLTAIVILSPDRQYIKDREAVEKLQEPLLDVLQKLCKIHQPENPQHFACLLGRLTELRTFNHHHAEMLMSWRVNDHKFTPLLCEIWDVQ
Sequence of Arylsulfatase A (Homo sapiens) (P15289 whole entry, looked up): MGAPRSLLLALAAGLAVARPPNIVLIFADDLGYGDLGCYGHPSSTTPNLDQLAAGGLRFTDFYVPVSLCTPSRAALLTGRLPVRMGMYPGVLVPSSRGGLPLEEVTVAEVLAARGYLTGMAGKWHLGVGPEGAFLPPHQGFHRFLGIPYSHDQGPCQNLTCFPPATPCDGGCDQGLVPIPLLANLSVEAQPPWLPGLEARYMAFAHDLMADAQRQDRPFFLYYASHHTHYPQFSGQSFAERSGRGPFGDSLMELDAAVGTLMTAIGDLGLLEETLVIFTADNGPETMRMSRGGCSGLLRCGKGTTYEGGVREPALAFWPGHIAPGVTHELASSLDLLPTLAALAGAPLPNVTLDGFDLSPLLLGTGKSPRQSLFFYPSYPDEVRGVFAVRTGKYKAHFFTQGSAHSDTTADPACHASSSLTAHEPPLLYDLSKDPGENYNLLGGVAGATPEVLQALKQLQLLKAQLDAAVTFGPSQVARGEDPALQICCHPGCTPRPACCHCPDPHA

COc1ccc2c(c1)CCC1C2CC[C@@]2(C)C1CC[C@@H]2NCCCCCCN1C(=O)CCC1=O (some centres undefined)
inactive: outcome [1] | Potency [2] | Potency [3] | Potency [4] | Potency [5]

c1ccc2c(c1)CN1CCCC1=N2
inactive: Potency [6] | Potency [2] | Potency [3] | Potency [4] | Potency [5]

CCCCCCCCCCCCCCCCCC(N)=O
inactive: activation [7] 1.8% | Potency [2] | Potency [3] | Potency [4] | Potency [5]

NCCCCC(=O)O
inactive: outcome [8] | outcome [9] | outcome [1] | Potency [2] | Potency [3] | Potency [4] | Potency [5]

Cc1nc2sccn2c(=O)c1CCN1CCC(=C(c2ccccc2)c2ccc(F)cc2)CC1
inactive: outcome [1] | Potency [2] | Potency [3] | Potency [4] | Potency [5]

CC(=O)O[C@H]1C[C@@H]2CC[C@@H]3[C@H](CC[C@@]4(C)[C@H]3C[C@H]([N+]3(C)CCCCC3)[C@@H]4OC(C)=O)[C@@]2(C)C[C@@H]1[N+]1(C)CCCCC1
inactive: outcome [1] | Potency [6] | Potency [10] | Potency [2] | Potency [3] | Potency [4] | Potency [5]

From PubChem BioAssay (NCATS)
